Where “and” joins values, the source holds several entries; their conditions need not be identical. Equal entries are not always repeated. Where a structure was tested more than once in an assay, its records may differ in their call. Calls of active or inactive are those of the source. Unless noted, calls come from the whole dose curve; as a rule, active = well fitted curve in the direction sought with a large enough effect in the repeat runs; inconclusive = weak or mixed curves; inactive = no such curve, though single readings can be large; an effect the other way counts as inactive or inconclusive.
How the values were obtained:
[1] = qHTS assay to identify small molecule antagonists of the thyroid receptor (TR) signaling pathway - cell viability counter screen (AID 743064); note: nearly all actives have a fitted effect of over 50% in size; note: potency is the fitted concentration of half-maximal effect
In short: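 Compounds were tested on GH3.TRE-Luc cells in the presence of T3 at 1 nM final. Following 23.5 h at 37 °C, cell viability was quantified by CellTiter-Fluor.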

[2] = qHTS assay to identify small molecule antagonists of the estrogen receptor alpha (ER-alpha) signaling pathway - cell viability counter screen (AID 743074; calls by dose curve;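 note: HEK293 cells carrying ER-alpha-UAS-bla reporter stimulated with 17beta-estradiol; nearly all actives have a fitted effect of over 45% in size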; note: potency is the fitted concentration of half-maximal effect)
[3] = qHTS assay to identify small molecule antagonists of the estrogen receptor alpha (ER-alpha) signaling pathway using the BG1 cell line - cell viability counter screen (AID 743081);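 note: compound given together with 17beta-estradiol as the ER stimulus; nearly all actives have a fitted effect of over 45% in size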; note: potency is the fitted concentration of half-maximal effect
Aromatase (Homo sapiens) = Aromatase (Homo sapiens) (UniProt P11511); assay: qHTS assay to identify aromatase inhibitors (AID 743083); note: nearly all actives have a fitted effect of over 55% in size; note: potency is the fitted concentration of half-maximal effect
Chain of Aromatase (Homo sapiens) (P11511 whole entry, looked up): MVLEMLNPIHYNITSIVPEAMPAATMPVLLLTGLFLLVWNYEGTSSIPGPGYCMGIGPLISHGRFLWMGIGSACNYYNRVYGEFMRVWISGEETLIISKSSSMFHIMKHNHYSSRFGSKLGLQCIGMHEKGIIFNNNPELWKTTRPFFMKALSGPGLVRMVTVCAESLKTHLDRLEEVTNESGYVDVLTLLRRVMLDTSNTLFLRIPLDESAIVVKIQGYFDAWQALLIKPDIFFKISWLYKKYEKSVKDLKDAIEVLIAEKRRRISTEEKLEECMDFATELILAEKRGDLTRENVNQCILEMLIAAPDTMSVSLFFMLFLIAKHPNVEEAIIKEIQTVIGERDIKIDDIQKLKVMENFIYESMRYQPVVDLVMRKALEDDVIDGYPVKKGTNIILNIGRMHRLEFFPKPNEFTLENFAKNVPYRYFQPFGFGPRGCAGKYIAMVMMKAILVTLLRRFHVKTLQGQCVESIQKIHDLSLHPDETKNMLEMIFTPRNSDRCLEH

[4] = test system: thyroid hormone receptor (rat, GH3 cells); assay: qHTS assay to identify small molecule agonists of the thyroid receptor (TR) signaling pathway (AID 743066; calls by dose curve; note: potency is the fitted concentration of half-maximal effect)
[5] = target: Estrogen receptor (Homo sapiens) (UniProt P03372); assay: qHTS assay to identify small molecule antagonists of the estrogen receptor alpha (ER-alpha) signaling pathway (AID 743069; active = well fitted curve in the direction sought with a large enough effect in the signal ratio in the repeat runs, not every such curve was filed as active; inconclusive = weak or mixed curves, or effect the other way; inactive = no such curve, though single readings can be large or run the other way; the % refers to the signal ratio; note: potency is the fitted concentration of half-maximal effect)
Chain of Estrogen receptor (Homo sapiens) (P03372 whole entry, looked up): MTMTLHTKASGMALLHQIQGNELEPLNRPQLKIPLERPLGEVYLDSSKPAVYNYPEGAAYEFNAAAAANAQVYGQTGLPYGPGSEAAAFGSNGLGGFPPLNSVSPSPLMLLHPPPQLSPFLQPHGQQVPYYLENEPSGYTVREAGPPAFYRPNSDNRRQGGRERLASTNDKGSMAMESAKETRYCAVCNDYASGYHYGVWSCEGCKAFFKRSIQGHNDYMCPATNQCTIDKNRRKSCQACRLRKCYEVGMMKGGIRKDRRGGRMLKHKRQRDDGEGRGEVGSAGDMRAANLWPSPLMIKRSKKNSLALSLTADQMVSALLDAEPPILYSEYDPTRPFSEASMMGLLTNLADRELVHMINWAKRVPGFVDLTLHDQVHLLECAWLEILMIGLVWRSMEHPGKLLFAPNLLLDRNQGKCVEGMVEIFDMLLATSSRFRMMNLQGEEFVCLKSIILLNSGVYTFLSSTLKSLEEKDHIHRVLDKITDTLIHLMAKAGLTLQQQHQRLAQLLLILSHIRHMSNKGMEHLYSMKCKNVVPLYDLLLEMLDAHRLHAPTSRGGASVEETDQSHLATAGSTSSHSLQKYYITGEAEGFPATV
In short: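 Compound effects are measured against 17beta-estradiol stimulation in HEK293 cells with a UAS-controlled beta-lactamase reporter for ER-alpha. Exposure lasts 18 hr at 37C; LiveBLAzer B/G FRET substrate follows for 2 hr at room temperature.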

[6] = target: Estrogen receptor (Homo sapiens) (UniProt P03372); assay: qHTS assay to identify small molecule agonists of the estrogen receptor alpha (ER-alpha) signaling pathway (AID 743075; calls by dose curve)
[7] = target: Estrogen receptor (Homo sapiens) (UniProt P03372); assay: qHTS assay to identify small molecule agonists of the estrogen receptor alpha (ER-alpha) signaling pathway using the BG1 cell line (AID 743079); note: nearly all actives have a fitted effect of over 20% in size; note: potency is the fitted concentration of half-maximal effect
[8] = qHTS assay to identify small molecule antagonists of the estrogen receptor alpha (ER-alpha) signaling pathway using the BG1 cell line (AID 743080; calls by dose curve;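 note: BG1 cells stimulated with 17beta-estradiol alongside compound; nearly all actives have a fitted effect of over 25% in size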; note: potency is the fitted concentration of half-maximal effect); conditions: BG1Luc4E2 ERE-luciferase antagonist mode, luminescence; activity change, negative = inhibition: at 70.3 µM (top of the series)
In short: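 Quantitative HTS on the Tox21 10K library: BG1 cells with endogenous ER-alpha and ERE-luciferase reporter, 17beta-estradiol stimulation, 21.5 h compound exposure, luminescence endpoint with parallel fluorescence cytotoxicity counter-read.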

[9] = qHTS assay to identify small molecule antagonists of the thyroid receptor (TR) signaling pathway (AID 743065); note: nearly all actives have a fitted effect of over 55% in size; note: potency is the fitted concentration of half-maximal effect
In short: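 Antagonism measured as loss of luciferase signal in GH3 cells stably carrying a TRE-luciferase reporter, co-treated with compound and T3 (1 nM final) for 23.5 h at 37 C. Viability was read in the same well by CellTiter-Fluor.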

Measured: Potency
% is set by controls: 0 for no effect and ±100 for the full control effect.

Cn1c(=O)c2c(ncn2C)n(C)c1=O
inactive: [1] | [2] | [3] | Aromatase (Homo sapiens)

CC(=O)Nc1c(I)c(NC(C)=O)c(I)c(C(=O)O)c1I
inactive: [1] | [4] | [2] | [3]

Oc1ccccc1
inactive: [1] | [2] | [3] | Aromatase (Homo sapiens)

Cc1c(C(=O)O)c(O)cc2c1C(=O)c1c(O)c([C@@H]3O[C@H](CO)[C@@H](O)[C@H](O)[C@H]3O)c(O)c(O)c1C2=O
inactive: [4] | [5] | [2] | [6] | [7]
active: [1] 13.3 µM and 59.6 µM and 61.1 µM | [3] 18.8 µM and 29.9 µM and 27.3 µM

CC(=O)C(=O)O
inactive: [1] | [2] | [3] | Aromatase (Homo sapiens)

O=CC(=O)c1ccccc1
inactive: [1] | [5] | [2] | [6] | [7] | [8] | [3] | Aromatase (Homo sapiens)

O=C1NS(=O)(=O)c2ccccc21
inactive: [1] | [2] | [3] | Aromatase (Homo sapiens)

O=C(O)c1ccccc1
inactive: [1] | [5] | [2] | [6] | [8] | [3] | Aromatase (Homo sapiens)
5.1 µM (active) and inactive: [7]

O=C(Nc1ncc([N+](=O)[O-])s1)c1cccs1
active: [9] 21.1 µM
inactive: [4] | [5] | [6] | Aromatase (Homo sapiens)

CN1CCc2cccc3c2[C@H]1Cc1ccc(O)c(O)c1-3
active: [1] 29.8 µM and 49.1 µM and 22.8 µM | [3] 69.3 µM | Aromatase (Homo sapiens) 21.9 µM and 11.4 µM
inactive: [5] | [2] | [6]

CS(=O)(=O)OCCCCOS(C)(=O)=O
11.9 µM (active) and inactive: [7]
inactive: [1] | [5] | [2] | [6] | [8] | [3] | Aromatase (Homo sapiens)

C1=CC2C3C=CC(C3)C2C1 (centres undefined)
inactive: [9] | [4] | [3]

Cc1cc(=O)oc2cc(O)ccc12
inactive: [4] | [5] | [2] | [6] | [7] | [8] | [3] | Aromatase (Homo sapiens)

COc1ccc(CN(CCN(C)C)c2ccccn2)cc1
inactive: [4] | [2] | [3]

CC/C(=C(\c1ccccc1)c1ccc(OCCN(C)C)cc1)c1ccccc1
active: [9] 8.63 µM [middle of 5 runs] | [2] 48.9 µM and 49.4 µM and 49 µM
inactive: [4] | [3]

C[C@](N)(Cc1ccc(O)c(O)c1)C(=O)O
inactive: [1] | [4] | [2] | [3] | Aromatase (Homo sapiens)

O=C(O)CC(O)C(=O)O (centres undefined)
inactive: [1] | [2] | [3] | Aromatase (Homo sapiens)

Cc1ccc(S(=O)(=O)O)cc1
inactive: [1] | [4] | [2] | [3]

CCN(Cc1c(F)cccc1Cl)c1c([N+](=O)[O-])cc(C(F)(F)F)cc1[N+](=O)[O-]
inactive: [1] | [4] | [2] | [6] | [8] | [3]
active: [7] 21.7 µM | Aromatase (Homo sapiens) 27.3 µM

O=c1[nH]cc(F)c(=O)[nH]1
active: [1] 20.1 µM
inactive: [5] | [2] | [6] | [7] | [8] | [3] | Aromatase (Homo sapiens)

NC(=O)n1c(O)c(C(=O)c2cccs2)c2cc(Cl)ccc21
inactive: [2] | [6]
active: [9] 29.8 µM | [5] 21.3 µM [inconclusive] | [8] 29.8 µM

NC(=O)c1cccnc1
inactive: [5] | [2] | [6] | [7] | [8] | [3] | Aromatase (Homo sapiens)

CC1(C)S[C@@H]2[C@H](NC(=O)[C@H](N)c3ccccc3)C(=O)N2[C@H]1C(=O)O
inactive: [2] | [3] | Aromatase (Homo sapiens)

C=CCc1ccc(O)c(OC)c1
inactive: [1] | [5] | [2] | [6] | [7] | [8] | [3] | Aromatase (Homo sapiens)

O=C1O[C@H]([C@@H](O)CO)C(O)=C1O
inactive: [1] | [2] | [3] | Aromatase (Homo sapiens)
inactive and 34.3 µM (active): [4]

CC(O)(P(=O)(O)O)P(=O)(O)O
inactive: [1] | [4] | [2] | [3] | Aromatase (Homo sapiens)

CC(C)c1c(C(=O)Nc2ccccc2)c(-c2ccccc2)c(-c2ccc(F)cc2)n1CC[C@@H](O)C[C@@H](O)CC(=O)O
inactive: [4] | [2] | [3]
inactive and 57.1 µM (active): [1]

CN(C)CCOC(C)(c1ccccc1)c1ccccn1 (centres undefined)
inactive: [2] | [3] | Aromatase (Homo sapiens)

— PubChem BioAssay (Tox21)
